The record followed here is PubChem BioAssay.

Structures are written as SMILES.

In the first assay the target is Alpha-bungarotoxin (Bungarus multicinctus) (UniProt P60615). In words: alpha-bungarotoxin binders on microarray, profiling panel, artefact control for SMM control protein annotation, biochemical, small-molecule microarray, Alexa647 label, 635/667 nm fluorescence (AID 1117). To be noted: alpha-BTX-A647 binding fluorescence, higher = more signal.
Chain of Alpha-bungarotoxin (Bungarus multicinctus) (P60615 whole entry, looked up): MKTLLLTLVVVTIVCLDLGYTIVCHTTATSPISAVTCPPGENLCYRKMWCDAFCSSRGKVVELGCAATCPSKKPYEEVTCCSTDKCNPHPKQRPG
Consider `CC(C)[C@H]1COC(=O)N1C(=O)[C@H]1[C@@H](c2ccccc2)N(c2ccccc2)O[C@@H]1C`, for which the composite z-score was found to be 0.107.

With `O=C1O[C@@H](c2ccccc2)[C@@H](c2ccccc2)N2[C@@H](c3ccc(O)cc3)[C@]3(C(=O)Nc4ccc(C#CCCO)cc43)[C@@H](C(=O)O)[C@H]12`, the composite z-score was found to be 2.14.

Consider `Cc1ccc(S[C@]2(C(=O)NCCCN(C)C)CC(=O)N(C(C)C)[C@@H]2c2ccc(CO)cc2I)cc1`, for which the composite z-score turned out to be 0.397.

Regarding `Cc1ccc(N2C(=O)c3ccccc3[C@](C)(C(=O)NCCN3CCOCC3)[C@@H]2c2ccc(CO)cc2)nc1`, the composite z-score was -1.44.

In the case of `COC(=O)C(CC#Cc1ccc2c(c1)[C@]1(C(=O)N2)[C@H](C(=O)N2CCCCCCC2)[C@H]2C(=O)O[C@H](c3ccccc3)[C@H](c3ccccc3)N2[C@@H]1c1ccccc1OCCO)C(=O)OC`, the composite z-score turned out to be 4.45.

For another assay, the target named is Albumin (Bos taurus) (UniProt P02769). In words: bovine serum albumin binders on microarray, profiling panel, artefact control for SMM control protein annotation, biochemical, small-molecule microarray, Alexa647 label, 635/667 nm fluorescence (AID 1118).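 Note: score merges 667 nm emission intensity and signal-to-noise per printed compound spot.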 To be noted: BSA-A647 binding, fluorescence 635 nm, higher = more signal.
Chain of Albumin (Bos taurus) (P02769 whole entry, looked up): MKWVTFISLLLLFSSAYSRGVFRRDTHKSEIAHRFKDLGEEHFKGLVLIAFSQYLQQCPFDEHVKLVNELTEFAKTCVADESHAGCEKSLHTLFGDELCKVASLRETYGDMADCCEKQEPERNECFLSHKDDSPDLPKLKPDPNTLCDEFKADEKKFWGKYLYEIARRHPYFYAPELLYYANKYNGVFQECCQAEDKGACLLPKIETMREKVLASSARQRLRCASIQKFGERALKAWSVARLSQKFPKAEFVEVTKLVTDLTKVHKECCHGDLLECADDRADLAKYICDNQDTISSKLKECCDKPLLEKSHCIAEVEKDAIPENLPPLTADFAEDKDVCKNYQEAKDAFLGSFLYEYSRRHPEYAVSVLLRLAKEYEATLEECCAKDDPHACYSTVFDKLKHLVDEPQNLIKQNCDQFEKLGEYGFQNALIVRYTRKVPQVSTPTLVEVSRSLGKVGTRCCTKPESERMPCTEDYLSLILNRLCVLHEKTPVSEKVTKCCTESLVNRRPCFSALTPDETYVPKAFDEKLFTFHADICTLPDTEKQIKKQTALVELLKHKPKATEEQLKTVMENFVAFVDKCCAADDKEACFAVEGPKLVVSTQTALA
The molecule `Oc1ccc2cc[n+](Cc3cccc(OC(F)(F)F)c3)cc2c1` showed a composite z-score of -0.192.

For `CC1CC/C=C\[C@H]2OC34C=CCN(CCN5CCOCC5)C(=O)[C@H]3N(CCCCCO)C(=O)[C@@H]4C2C(=O)O1` (stereo partly specified), the composite z-score is -1.19.

For `C=C(C(=O)CC[C@@H](OC(=O)c1cccnc1)c1ccc(CO)o1)C(C)C`, the composite z-score was 0.0207.

As to `C=CCC(OC(C)=O)[C@@H]1[C@@H](N(Cc2cc3ccccc3o2)C(=O)c2cccc3ccccc23)c2cc(OCCCO)ccc2N1C(=O)Cc1ccc(OC)cc1` (stereo partly specified), the composite z-score is -0.131.

`C=CCN1C(=O)[C@]2(COC(c3ccc(OCCCO)cc3)=N2)Cc2ccccc21` yielded a composite z-score of 0.284.

As for `O=C(NCc1ccccc1)[C@@H]1c2ccccc2C(=O)N(C2CCCCC2)[C@H]1c1ccc(CO)cc1`, the composite z-score was found to be 0.654.

`[N-]=[N+]=NCc1ccccc1C[C@@]1(C(=O)NCc2ccccc2)N=C(c2ccc(OCCCO)cc2)O[C@@H]1c1ccccc1CN=[N+]=[N-]` had a composite z-score of 0.684.

Molecule `CCOC(=O)C=Cc1cccc(OC)c1O` registered a composite z-score of 0.576.

`CN(C)CCCC[C@@H]1NC(=O)[C@H]2C[C@@H](C(=O)NCCCCCNC(=O)CS)[C@@H](c3ccc(O)cc3)N2C1=O` registered a composite z-score of 0.74.

In the case of `COC(=O)[C@@]1(Cc2ccccc2)[C@H]2c3cc(C(=O)N(C)C)n(Cc4cc(F)c(F)c(F)c4)c3C[C@H]2CN1C(=O)c1ccccc1`, the composite z-score came out at 1.04.

`C=C(C)[C@@H]1CC=C(C(O)C2C=CC3C(=O)N(Cc4ccccc4)C(=O)C3N2n2cnnc2)CC1` (stereo partly specified) gave a composite z-score of 0.936.

`O=C(NCCN1CCOCC1)[C@@H]1c2ccccc2C(=O)N(Cc2cc(F)cc(C(F)(F)F)c2)[C@H]1c1ccc(CO)cc1`: the composite z-score is -0.265.

The molecule `O=C1O[C@H](c2ccccc2)[C@H](c2ccccc2)N2[C@H]1[C@@H](C(=O)NC[C@H](O)c1ccccc1)[C@]1(C(=O)Nc3ccc(C#CC4(O)CCCCCC4)cc31)[C@H]2c1ccccc1OCCO` returned a composite z-score of 0.574.

For `C=C(/C(=C/C[C@@H](OC(=O)c1ccncc1)c1ccc(CO)o1)c1cc(C(=O)OC)ccc1OC)C(C)C`, the composite z-score is 0.83.

As to `COc1ccc([Si](C)(C)[C@@H]2[C@@H](CCO)O[C@]3(C(=O)N(Cc4ccccc4)c4ccc(N(C=O)c5ccccc5)cc43)[C@H]2C)cc1`, the composite z-score was 0.624.

With `CCCCCCC#C[Si](O[C@H](c1ccccc1)c1cn([C@H](C)c2ccccc2)nn1)(C(C)C)C(C)C`, the composite z-score came to 0.672.

`[N-]=[N+]=NCc1ccccc1[C@@H]1OC(c2ccc(OCCCO)cc2)=N[C@]1(Cc1ccccc1)C(=O)O` displayed a composite z-score of 0.188.

`CCCC[C@@H]1C[C@H]1[C@@H](NC(=O)c1ccccc1)c1ccc(-c2ccccc2)cc1` displayed a composite z-score of 0.891.

Molecule `Cc1ccc(S[C@]2(C(=O)NCCN3CCOCC3)CC(=O)N(C3CCCCC3)[C@@H]2c2ccc(CO)cc2)cc1` came in with a composite z-score of 0.869.

Turning to `CC(C)NC(=O)[C@@]1(c2ccc([N+](=O)[O-])cc2)CC(=O)N(C(C)C)[C@@H]1c1ccc(CO)cc1`, the composite z-score was 0.697.

For the molecule `C=CCN1Cc2ccccc2C[C@@]2(COC(c3ccc(OCCCO)cc3)=N2)C1=O`, the composite z-score was -0.476.

`COCCn1c(C(=O)N2CCCC2)cc2c1C[C@H]1CN(C(=O)c3ccccc3)[C@@](Cc3ccc(OC)cc3)(C(=O)OC)[C@@H]21`: the composite z-score came out at 1.11.

For `C=C[C@@H](C)[C@@H](OC(=O)Nc1ccc(OC)cc1)c1ccc(O)c2ccccc12`, the composite z-score was found to be 0.199.

`COCCOC(=O)N1C(=O)[C@@]2(c3ccccc31)[C@H](C(=O)N1CCCCCCC1)[C@H]1C(=O)O[C@H](c3ccccc3)[C@H](c3ccccc3)N1[C@@H]2c1ccccc1OCCO` had a composite z-score of 0.911.

The molecule `COCCn1c(C(=O)N(C)C)cc2c1C[C@H]1CN(C(=O)c3ccccc3)[C@@](Cc3ccc(F)cc3)(C(=O)OC)[C@@H]21` displayed a composite z-score of 0.985.

Molecule `CC(C)N1C(=O)c2ccccc2[C@](C)(C(=O)NCCCN(C)C)[C@@H]1c1ccc(CO)cc1` showed a composite z-score of 0.222.

On to `O=C1C2C=CC(C(O)c3ccc(-c4ccccc4)s3)N(Nc3ccccc3F)C2C(=O)N1c1ccccc1` (stereo unspecified), for which the composite z-score amounted to 0.822.

For `CN1C(=O)C2C(C1=O)C1C=C(c3ccc(CO)cc3)C2C(C2CC2)N1Cc1sc2ccccc2c1Cl` (stereo unspecified), the composite z-score amounted to 0.947.

For `CO[C@H]1O[C@H](CO)[C@@H](OC(=O)Nc2ccc3c(c2)OCO3)[C@H](OC(=O)Nc2ccc3c(c2)OCO3)[C@H]1OC(=O)Nc1ccc2c(c1)OCO2`, the composite z-score came to 0.733.

In the case of `C=CC[C@]1(C(=O)NCCN2CCOCC2)N=C(c2ccc(OCCCO)cc2)O[C@H]1c1ccccc1N=[N+]=[N-]`, the composite z-score was determined as 0.927.

With `C=CCNC(=O)[C@@H]1[C@H]2C(=O)O[C@H](c3ccccc3)[C@H](c3ccccc3)N2[C@H](c2ccccc2OCCO)[C@@]12C(=O)N(C(=O)OCCOC)c1ccc(C#CCC(C(=O)OC)C(=O)OC)cc12`, the composite z-score amounted to 0.718.

Consider `CC(C)[C@H]1COC(=O)N1C(=O)[C@H]1[C@@H](c2ccccc2)N(c2ccccc2)O[C@@H]1C`, for which the composite z-score was 0.15.

`O=C1O[C@@H](c2ccccc2)[C@@H](c2ccccc2)N2[C@@H](c3ccc(O)cc3)[C@]3(C(=O)Nc4ccc(C#CCCO)cc43)[C@@H](C(=O)O)[C@H]12` came in with a composite z-score of 0.323.

`Cc1ccc(S[C@]2(C(=O)NCCCN(C)C)CC(=O)N(C(C)C)[C@@H]2c2ccc(CO)cc2I)cc1` displayed a composite z-score of 0.746.

As for `Cc1ccc(N2C(=O)c3ccccc3[C@](C)(C(=O)NCCN3CCOCC3)[C@@H]2c2ccc(CO)cc2)nc1`, the composite z-score was -0.657.

On to `COC(=O)C(CC#Cc1ccc2c(c1)[C@]1(C(=O)N2)[C@H](C(=O)N2CCCCCCC2)[C@H]2C(=O)O[C@H](c3ccccc3)[C@H](c3ccccc3)N2[C@@H]1c1ccccc1OCCO)C(=O)OC`, for which the composite z-score came out at 0.678.
